# Bioassay records deposited in PubChem BioAssay by National Center for Advancing Translational Sciences (NCATS).
# Compounds with a hit are over-represented: about 11% of the library has one in this group of screens.
# G9a inh = qHTS Assay for Inhibitors of Histone Lysine Methyltransferase G9a | Histone-lysine N-methyltransferase EHMT2 (Homo sapiens), Q96KQ7 | G9a H3K9 monomethylation, AlphaScreen, 2 h | Potency, µM (titrated, usually from 102 µM), actives largely listed as inhibitors | hit rate 8.8% among 350,000 | AID 504332, 2011; also: nearly all actives have a fitted effect of over 75% in size
#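 Enzyme 20 nM + cpd, 15 min RT; add b-H3K9 pep 500 nM / SAM 20 uM; 2 h RT; anti-H3K9me1 Ab 0.5 ug/mL + SA donor / anti-rabbit acceptor beads 20 ug/mL each, 10 min; AlphaScreen read.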
# JMJD2A Tudor inh = qHTS Assay for Inhibitors of JMJD2A-Tudor Domain; Lysine-specific demethylase 4A (Homo sapiens), O75164; AlphaScreen JMJD2A-Tudor / H3K4me3 peptide binding; Potency, µM (top dose mostly 114 µM), hits mostly inhibitors; hit rate 4.4% among 390,000; also: nearly all actives have a fitted effect of over 50% in size
# BAZ2B block = qHTS Assay for Inhibitors of BAZ2B. Bromodomain adjacent to zinc finger domain protein 2B (Homo sapiens), Q9UIF8. AlphaScreen BAZ2B-H3K14Ac peptide displacement. Potency, µM (series often up to 114 µM), most hits filed as inhibitors. hit rate 4.4% among 360,000; also: nearly all actives have a fitted effect of over 60% in size
#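 BAZ2B 50 nM plus b-H3(5-23)K14Ac 50 nM, PBS pH 7.4/0.01% Tween-20, 30 min RT; compound added (max 110 uM), 30 min RT; streptavidin donor/Ni-chelate acceptor beads 10 ug/mL final, 20 min dark; AlphaScreen read.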
# HP1b chromo inh = HTS for Inhibitors of HP1-beta Chromodomain Interactions with Methylated Histone Tails; AlphaScreen HP1-beta / biotin-H3K9me3 peptide binding; Potency, µM (highest dose often 114 µM), most hits filed as inhibitors; hit rate 0.56% among 390,000; Chromobox protein homolog 1 (Homo sapiens), P83916; also: nearly all actives have a fitted effect of over 70% in size
#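 AlphaScreen: HP1-beta (50 nM) preformed 30 min with biotin-H3(1-18)K9me3 peptide (50 nM) in PBS pH 7.4, 0.01% Tween-20. Compound added for 30 min at RT, then streptavidin donor/nickel chelate acceptor beads (10 ug/mL) for 30 min.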
# L3MBTL1 inh = qHTS Assay for the Inhibitors of L3MBTL1; AID 485360, 2010; Potency, µM (highest dose often 57.1 µM), actives largely listed as inhibitors; AlphaScreen L3MBTL1–H3K9me1 peptide binding; Lethal(3)malignant brain tumor-like protein 1 (Homo sapiens), Q9Y468; hit rate 0.66% among 230,000; also: nearly all actives have a fitted effect of over 60% in size
#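 L3MBTL1 (50 nM) pre-complexed 30 min with biotinylated H3(1-15)K9me1 peptide (75 nM), then compounds added for 30 min at room temperature; AlphaScreen streptavidin donor/nickel chelate acceptor beads (10 ug/mL final) read after 30 min dark incubation.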
# Numbers stand for hits; . = inactive; ? = inconclusive; / = no result given; ! = not active in a repeat; [ ] = dose if it differs, or a comment. Calls follow the shape of the dose curve; as a rule, active = well fitted inhibition curve with a large enough effect; inconclusive = small, poorly fitted or top-dose-only effect; inactive = no such curve, though single readings can be large or run the other way.
SMILES,G9a inh,JMJD2A Tudor inh,BAZ2B block,HP1b chromo inh,L3MBTL1 inh
CCc1cc(CNC(=O)CC2C(=O)NCCN2Cc2c(F)cccc2Cl)on1 (centres undefined),.,.,.,.,.
COc1ccc(N/N=C(/C#N)S(=O)(=O)c2nsc(C)c2C#N)cc1,?,?,?,.,/
CNCCC(Oc1ccccc1C)c1ccccc1 (centres undefined),21µM!,/,/,/,/
O=C(NCCCN1CCOCC1)C(=O)N/N=C/c1ccccc1O,.,28µM,28µM,.,?
CC(=O)Nc1ccc(NC(=O)Cc2sc(-c3cccnc3)nc2-c2ccc(C)cc2)cc1,45µM,.,.,.,.
c1ccc(CN2CCC(Nc3nc(-c4cccs4)nc4ccccc34)CC2)cc1,35µM,?,?,.,?
Cc1ccc(Nc2nc3ccccc3nc2Nc2c(C)n(C)n(-c3ccccc3)c2=O)cc1,.,.,.,.,.
CN1C(=O)/C(=C\C=C2/CCCN2C)N(C)C1=S,18µM,.,.,.,/
Cc1nc([N+](=O)[O-])cn1CC(=O)Nc1ccc(F)c(Cl)c1,.,.,.,.,.
CC(C)n1c(-c2ccc(N(C)C)cc2)nc2ccccc21,40µM,56µM,40µM,?,.
Cc1ccnc(NC(=O)c2ccc([N+](=O)[O-])o2)c1,.[12.7 µM],.,56.2µM,.,.
COc1cc(C=C2C(=O)OC(c3ccccc3)OC2=O)cc(Br)c1O (centres undefined),?,.,.,.,/
CC(=O)c1sc(Nc2ccc(C)cc2)nc1C,?,.,.,.,/
CC(=O)C1=C(c2ccccc2)N(C(C)=O)n2c(nnc2C2CCCCC2)S1,.,.,.,.,/
Cc1ccc(CNC(=O)c2ccc3c(c2)N(Cc2ccccc2F)C(=O)c2ccccc2S3(=O)=O)cc1,.,.,.,.,/
CCOc1ccc2c(=O)c(Oc3ccccc3OCC)coc2c1,.,.,.,.,/
Cc1cc2c(cc1S(=O)(=O)Nc1cccc(Cl)c1C)n(C)c(=O)c(=O)n2C,.,.,.,.,/
CCOc1ccc(NC(=O)COC(=O)c2cc(=O)c3ccccc3o2)cc1,20µM,.,.,.,.
O=C(c1cnccn1)N1CCC2(CC1)CN(Cc1cc(C(F)(F)F)cc(C(F)(F)F)c1)C2,.[12.7 µM],/,/,/,/
Cc1ccc(C)n1-c1ccc(N(C)C)cc1,7.1µM,50µM,25µM,?,/
O=C(CSc1ccc(C(F)(F)F)cc1[N+](=O)[O-])N1CCOCC1,.[0.501 µM],.,.,.,.[2.29 µM]
CC(C)C(C)(C#N)NC(=O)CSc1nnc(-c2ccncc2)n1Cc1ccccc1 (centres undefined),.,71µM,.,?,.
CCOc1nc(C#N)nc(N2CCOCC2)n1,/,.,/,.,/
CSc1ccc(CN2CCN(Cc3ccc([N+](=O)[O-])cc3)CC2)cc1,32µM,?,28µM,?,.
NS(=O)(=O)Nc1c(Br)cc(Br)c2cccnc12,/,?,/,.,/
SMILES,G9a inh,JMJD2A Tudor inh,BAZ2B block,HP1b chromo inh,L3MBTL1 inh
CCCCC(Br)C(=O)Nc1ccc(S(=O)(=O)Nc2cc(C)nc(C)n2)cc1 (centres undefined),50µM,.,.,.,/
COc1ccc(N2CCN(CCCNC(=O)C(=O)c3c[nH]c4ccccc34)CC2)cc1,39.8µM,28.2µM,14.1µM,50.1µM,/
Cc1c(OCc2nn[nH]n2)ccc2c(-c3ccccc3)cc(=O)oc12,50.1µM,.,.,.,.
CCN1CCN(c2c(/C=C3\SC(=S)N(Cc4ccco4)C3=O)c(C)c(C#N)c(=O)n2C)CC1,22.4µM,?,.,.,/
O=[N+]([O-])c1ccc(C=NNc2ccccc2)cc1,/,25µM,/,?,/
O=C1c2c(O)cc(O)cc2O[C@H](c2ccc(O)c(O)c2)[C@H]1O,10µM,.,?,.,/
S=c1c2c(nc3nc[nH]n13)CCC2,/,6.3µM,45µM,.,.
CCOC(=O)C1=C(C)NC2=C(C(=O)c3ccccc32)C1c1cccc2ccccc12 (centres undefined),.[12.7 µM],20µM,35µM,?,/
Oc1ccc(-c2nc(-c3ccc(F)cc3)c(-c3ccncc3)[nH]2)cc1,13µM!,?,?,.,.
Fc1ccccc1-c1nc2ncccc2o1,/,.,.,.,.
O=C(CCCl)Nc1cccc2cccnc12,/,79µM,/,.,/
Cc1cc(C)c2[nH]c(=O)c(C(c3nnnn3CC3CCCO3)N3CCCC(C)C3)cc2c1 (centres undefined),18µM,.,.,.,.
COc1ccccc1NC(=O)c1ccccc1NS(C)(=O)=O,.[12.7 µM],.,.,.,.[11.4 µM]
Cn1c(NC(=O)c2ccccc2)cc(=O)n(C)c1=O,.,.,.,.,.
NC(=O)CC(NC(=O)Cc1ccc(Cl)cc1)c1ccc(NC2CCN(Cc3ccccc3)CC2)c([N+](=O)[O-])c1 (centres undefined),?,.,?,.,.
O=C(NCCN1CCN(Cc2ccccc2)CC1)C1c2ccccc2C(=O)N2CCc3ccccc3C12 (centres undefined),.,.,.,.,.
COCCN(C(=O)c1cc(CN2C(=O)c3ccccc3C2=O)ccc1OC)c1c(N)n(CC(C)C)c(=O)[nH]c1=O,/,.,/,.,/
CC1Cc2ccccc2N1CC(=O)Nc1cccc(S(N)(=O)=O)c1 (centres undefined),.,.,.,.,?
CC(c1ccncc1)C(C)c1ccncc1 (centres undefined),.[2.33 µM],.,.,.,.
COc1ccc(-c2nnc(SCC(=O)Nc3ccc(C(C)=O)cc3)nc2-c2ccc(OC)cc2)cc1,.,.,.,.,/
COc1cc(OC)cc(OC(=O)c2cccc(S(=O)(=O)N3CCN(C)CC3)c2)c1,?,.,.,.,.
CCN(Cc1ccccc1)c1ccc(N=Nc2nn(C)c(C)c2[N+](=O)[O-])cc1,10µM,6.3µM,8.9µM,?,16µM
COc1ccccc1NS(=O)(=O)c1cccc2nsnc12,/,.,.,.,.
COc1ccc(S(=O)(=O)N2CCC(N3CCN(c4ccccc4OC)CC3)CC2)cc1,3.2µM,1.8µM,40µM,40µM,.
Cc1ccc(-n2c(=O)c3cc4c(=O)n(-c5ccc(C)c(C)c5)c(=O)c4c(C(=O)c4ccc(C(=O)O)cc4)c3c2=O)cc1C,/,12.6µM,10µM,?,/
SMILES,G9a inh,JMJD2A Tudor inh,BAZ2B block,HP1b chromo inh,L3MBTL1 inh
Cc1cc2ccccn2c1C(=O)c1cccc([N+](=O)[O-])c1,39.8µM,.,?,?,/
CCCCCCn1c(SCCCC)nc2c1c(=O)[nH]c(=O)n2C,?,.,.,.,.
CN1CCc2c(sc3c2C(=O)NC(c2cn(Cc4ccccc4)c4ccccc24)N3)C1 (centres undefined),?,40µM,45µM,?,.
Cc1ccccc1-c1nnc(CN2CCC(C)CC2)o1,.,.,.,.,/
COc1ccc(OC)c(S(=O)(=O)N2CCCC(C(=O)N3CCCCCC3)C2)c1 (centres undefined),.,.,.,.,/
Cc1cc(O)c(C(C)C)cc1NC(=O)Nc1ccc([N+](=O)[O-])cc1,/,?,/,.,/
CCCCn1c(C)csc1=Nc1cccnc1,?,.,?,.,.
O=C(CCN1C(=O)/C(=C\C=C\c2ccccc2)SC1=S)Nc1cccc(C(=O)O)c1,/,50µM,20µM,?,/
Cc1ccc(OCC(=O)N2N=C(c3ccncc3)CC2(O)C(F)(F)F)cc1C (centres undefined),.,.,.,.,.
CN(C)CC/C=C1\c2ccccc2COc2ccc(CC(=O)O)cc21,.,/,/,/,/
